# Results taken from PubChem BioAssay (Tox21).
# Unmarked numbers belong to inactive results. Results filed as inconclusive are left out. A call without a number means that no potency is given here. Active and inactive are the calls of the source. Unless noted, calls come from the whole dose curve; as a rule, active = well fitted curve in the direction sought with a large enough effect in the repeat runs; inconclusive = weak or mixed curves; inactive = no such curve, though single readings can be large; an effect the other way counts as inactive or inconclusive.
# How the values were obtained:
# [1] = qHTS assay to identify small molecule antagonists of the sonic hedgehog signaling (Shh) pathway (AID 1259369; calls by dose curve; note: nearly all actives have a fitted effect of over 45% in size)
# In short: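 Read-out is luminescence from a firefly luciferase gene controlled by the Gli1 response element, in 3T3Gli1-Luc cells pre-incubated 4hr then exposed to compounds and conditioned medium for 24hr.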
# [2] = molecular target: Estrogen receptor beta (Homo sapiens) (UniProt Q92731); test: qHTS assay to identify small molecule agonists of the estrogen receptor beta (ER-beta) signaling pathway (AID 1259377; active = well fitted activation curve with a large enough effect in the signal ratio in the repeat runs, not every such curve was filed as active; the % refers to the signal ratio)
# Sequence of Estrogen receptor beta (Homo sapiens) (Q92731 whole entry, looked up): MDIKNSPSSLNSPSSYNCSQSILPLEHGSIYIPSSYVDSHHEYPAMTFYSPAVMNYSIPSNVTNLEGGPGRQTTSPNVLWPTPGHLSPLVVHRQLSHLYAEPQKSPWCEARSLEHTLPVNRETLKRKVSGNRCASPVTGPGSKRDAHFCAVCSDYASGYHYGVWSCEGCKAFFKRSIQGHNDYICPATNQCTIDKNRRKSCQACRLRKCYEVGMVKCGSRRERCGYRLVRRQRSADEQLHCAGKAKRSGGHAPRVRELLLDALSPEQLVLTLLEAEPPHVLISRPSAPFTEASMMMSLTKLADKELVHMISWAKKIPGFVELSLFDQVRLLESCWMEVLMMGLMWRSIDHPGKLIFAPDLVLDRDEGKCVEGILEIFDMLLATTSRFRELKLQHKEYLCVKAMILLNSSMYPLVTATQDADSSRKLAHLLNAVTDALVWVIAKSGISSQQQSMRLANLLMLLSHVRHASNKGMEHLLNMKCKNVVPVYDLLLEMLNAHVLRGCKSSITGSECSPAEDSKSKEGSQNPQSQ
# In short: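 Ratiometric beta-lactamase FRET read-out came after 2 h substrate loading at room temperature. It followed 16 h compound treatment at 37C of GripTite HEK293T cells carrying a UAS-bla reporter, plated in 2% charcoal-stripped FBS medium.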
# [3] = molecular target: Estrogen receptor beta (Homo sapiens) (UniProt Q92731); test: qHTS assay to identify small molecule antagonists of the estrogen receptor beta (ER-beta) signaling pathway (AID 1259378; active = well fitted inhibition curve with a large enough effect in the signal ratio in the repeat runs, not every such curve was filed as active; the % refers to the signal ratio; note: potency is the fitted concentration of half-maximal effect)
# In short: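 ER-beta-UAS-bla HEK293T (GripTite) cells in 2% charcoal-stripped FBS medium were preincubated 6 hr at 37C, dosed with compound, then stimulated with 1 nM E2 (final) for 16 hr; beta-lactamase reporter read by B/G FRET fluorescence after 2 hr substrate loading.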
# [4] = qHTS assay to identify small molecule agonists of the androgen receptor (AR) signaling pathway in the presence of an antagonist - cell viability counter screen (AID 1259379);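 note: MDA-kb2 human breast cancer cells carrying an MMTV luciferase reporter; series mostly up to about 92 µM; nearly all actives have a fitted effect of over 25% in size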
# In short: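 Each compound was tested at 15 concentrations on MDA-kb2 cells in the presence of 3.0uM nilutamide. Viability was measured by CellTiter-Fluor fluorescence after a 16 hr incubation at 37C in a CO2-free atmosphere.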
# [5] = qHTS assay to identify small molecule agonists of the estrogen receptor beta (ER-beta) signaling pathway - cell viability counter screen (AID 1259380); note: nearly all actives have a fitted effect of over 30% in size
# In short: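 Compounds dissolved in DMSO were pin-transferred onto ER-beta-UAS-bla HEK293T cells that had settled 6 hr, and exposure ran 16 hr at 37C. Following the reporter read, CellTiter-Glo luminescence after 30 min at room temperature indicated cytotoxicity.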
# [6] = qHTS assay to identify small molecule antagonists of the estrogen receptor beta (ER-beta) signaling pathway - cell viability counter screen (AID 1259382); note: series mostly up to about 92 µM; nearly all actives have a fitted effect of over 55% in size
# In short: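 CellTiter-Glo ATP luminescence measured after the LiveBLAzer read in the same wells; ER-beta-UAS-bla HEK293T cells, 16 hr compound treatment with 1nM 17-beta-estradiol agonist at 37C, 5% CO2.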
# [7] = qHTS assay to identify small molecule agonists or antagonists of the thyroid stimulating hormone receptor (TSHR) signaling pathway - wild type cell line counter screen (AID 1259384; calls by dose curve)
# In short: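 Wild-type HEK293 cells were plated 18 h at 37 C/5% CO2, pin-dosed with compound plus Ro20-1724 medium, held 30 min at room temperature, then given cAMP-d2 and anti-cAMP-cryptate; fluorescence was read after 1 h. Fifteen concentrations, triplicate.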
# [8] = molecular target: Thyrotropin receptor (Homo sapiens) (UniProt P16473); test: qHTS assay to identify small molecule antagonists of the thyroid stimulating hormone receptor (TSHR) signaling pathway (AID 1259385; calls by dose curve; note: nearly all actives have a fitted effect of over 20% in size)
# Sequence of Thyrotropin receptor (Homo sapiens) (P16473 whole entry, looked up): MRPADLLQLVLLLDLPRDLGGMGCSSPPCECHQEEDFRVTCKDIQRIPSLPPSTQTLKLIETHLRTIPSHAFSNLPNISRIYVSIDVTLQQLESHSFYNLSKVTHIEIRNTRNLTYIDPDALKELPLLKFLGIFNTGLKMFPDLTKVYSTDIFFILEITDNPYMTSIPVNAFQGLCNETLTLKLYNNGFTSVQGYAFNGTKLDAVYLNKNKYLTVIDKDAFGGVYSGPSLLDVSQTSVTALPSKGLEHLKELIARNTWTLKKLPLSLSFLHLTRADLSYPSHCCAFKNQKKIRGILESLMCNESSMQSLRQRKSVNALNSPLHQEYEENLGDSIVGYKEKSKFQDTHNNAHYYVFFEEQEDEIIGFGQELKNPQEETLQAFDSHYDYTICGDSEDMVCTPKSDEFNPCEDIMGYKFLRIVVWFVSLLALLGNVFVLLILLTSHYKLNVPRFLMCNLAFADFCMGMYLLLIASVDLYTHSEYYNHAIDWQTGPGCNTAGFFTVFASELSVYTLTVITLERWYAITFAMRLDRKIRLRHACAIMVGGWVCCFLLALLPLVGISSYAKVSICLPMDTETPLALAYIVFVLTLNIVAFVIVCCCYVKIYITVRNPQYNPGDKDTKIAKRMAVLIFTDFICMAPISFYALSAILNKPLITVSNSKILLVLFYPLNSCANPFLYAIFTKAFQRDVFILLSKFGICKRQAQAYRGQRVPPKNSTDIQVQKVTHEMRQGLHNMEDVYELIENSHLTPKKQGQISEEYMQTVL
# In short: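 TSHR-HEK293 cells were plated and held 18 h at 37C/5% CO2, then given compound plus Ro20-1724 and stimulated with TSH at 1.5 ng/mL final. After 30 min at room temperature, cAMP was detected with cAMP-d2/anti-cAMP-cryptate (1 h) by fluorescence.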
# [9] = qHTS assay to identify small molecule agonists of the estrogen receptor alpha (ER-alpha) signaling pathway in the presence of an antagonist - cell viability counter screen (AID 1259386);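 note: series mostly up to about 92 µM; cells exposed to compounds for 22 h at 37 °C before the viability read; nearly all actives have a fitted effect of over 30% in size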
# In short: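 Using estrogen-depleted VM7Luc4E2 cells, the 15-concentration compound series was applied together with 10.0nM ICI-182,780 and incubated 22hr at 37C/5% CO2. Cell viability was then scored by CellTiter-Fluor.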
# [10] = molecular target: Progesterone receptor (Homo sapiens) (UniProt P06401); test: qHTS assay to identify small molecule agonists of the progesterone receptor (PR) signaling pathway (AID 1346784; calls by dose curve; note: nearly all actives have a fitted effect of over 30% in size)
# Sequence of Progesterone receptor (Homo sapiens) (P06401 whole entry, looked up): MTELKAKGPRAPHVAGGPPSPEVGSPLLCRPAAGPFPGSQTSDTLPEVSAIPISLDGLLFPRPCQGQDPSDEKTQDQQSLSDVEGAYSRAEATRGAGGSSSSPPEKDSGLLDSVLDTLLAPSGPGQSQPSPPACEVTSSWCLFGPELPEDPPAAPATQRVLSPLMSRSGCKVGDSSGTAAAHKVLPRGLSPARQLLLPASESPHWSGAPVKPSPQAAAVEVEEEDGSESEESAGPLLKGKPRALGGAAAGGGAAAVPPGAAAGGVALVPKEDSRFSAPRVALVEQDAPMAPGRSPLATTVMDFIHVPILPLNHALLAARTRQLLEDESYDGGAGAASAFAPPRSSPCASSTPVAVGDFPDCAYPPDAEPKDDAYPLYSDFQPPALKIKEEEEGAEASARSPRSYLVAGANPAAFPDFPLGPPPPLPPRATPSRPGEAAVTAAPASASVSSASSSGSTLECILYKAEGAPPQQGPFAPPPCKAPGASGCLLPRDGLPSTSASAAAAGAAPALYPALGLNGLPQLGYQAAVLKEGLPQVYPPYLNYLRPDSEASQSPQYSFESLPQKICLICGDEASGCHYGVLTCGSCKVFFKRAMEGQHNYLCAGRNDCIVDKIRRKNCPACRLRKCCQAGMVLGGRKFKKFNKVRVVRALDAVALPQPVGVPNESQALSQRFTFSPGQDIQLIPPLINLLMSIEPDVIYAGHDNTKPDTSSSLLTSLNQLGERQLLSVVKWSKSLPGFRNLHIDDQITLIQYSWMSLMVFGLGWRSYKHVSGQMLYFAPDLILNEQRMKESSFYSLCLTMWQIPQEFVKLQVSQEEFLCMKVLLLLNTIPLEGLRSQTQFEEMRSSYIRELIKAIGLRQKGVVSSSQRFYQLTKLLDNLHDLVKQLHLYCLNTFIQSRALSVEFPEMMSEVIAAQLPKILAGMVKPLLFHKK
# In short: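 Agonist qHTS: compounds pinned onto 3,000 PR-UAS-bla HEK 293T cells per well in charcoal-stripped serum medium, 16hr at 37C, then beta-lactamase activity measured by LiveBLAzer FRET fluorescence after 2 hours at room temperature.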
# [11] = molecular target: Progesterone receptor (Homo sapiens) (UniProt P06401); test: qHTS assay to identify small molecule antagonists of the progesterone receptor (PR) signaling pathway (AID 1346795; active = well fitted inhibition curve with a large enough effect in the signal ratio in the repeat runs, not every such curve was filed as active; the % refers to the signal ratio)
# In short: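 Antagonist mode with agonist R5020 at 1 nM final and 16 hr incubation at 37C. Reporter was beta-lactamase driven by UAS in HEK293T (PR-UAS-bla), 2% charcoal-stripped serum; signal from LiveBLAzer FRET substrate, 2 hr at room temperature.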
# [12] = qHTS assay to identify small molecule antagonists of the progesterone receptor (PR) signaling pathway - cell viability counter screen (AID 1346798); note: series mostly up to about 92 µM; nearly all actives have a fitted effect of over 50% in size
# In short: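 Cytotoxicity read as CellTiter-Glo luminescence (30 min, room temperature) in the same wells as the beta-lactamase readout. HEK293T PR-UAS-bla cells in charcoal-stripped 2% FBS received compound and R5020, then 16 h at 37C, 5% CO2.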
# [13] = qHTS assay to identify small molecule agonists of the progesterone receptor (PR) signaling pathway - cell viability counter screen (AID 1346799; calls by dose curve; note: nearly all actives have a fitted effect of over 45% in size)
# In short: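 Cytotoxicity measured by CellTiter-Glo luminescence (30 min, RT) in the same wells as the PR beta-lactamase agonist read. Those HEK293T cells had 16 h compound treatment at 37 C in 2% charcoal-stripped FBS medium.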
# [14] = qHTS assay to identify small molecule antagonists of the TGF-beta/Smad signaling pathway - cell viability counter screen (AID 1346824); note: nearly all actives have a fitted effect of over 50% in size
# In short: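 SBE-bla HEK 293T cells were plated overnight at 37 C, then given compounds in DMSO plus TGF-beta1 (added as 0.25 ng/mL solution) for 5 hr. After the bla read, CellTiter-Glo was added to the same wells and luminescence read after 30 min at room temperature.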
# [15] = qHTS assay to identify small molecule agonists of the TGF-beta/Smad signaling pathway - cell viability counter screen (AID 1346829); note: top concentration of the series differs between compounds; nearly all actives have a fitted effect of over 45% in size
# In short: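 Here the cytotoxicity of library compounds is measured in SBE-bla HEK 293T cells treated for 5 hr, using CellTiter-Glo added to wells already read for the beta-lactamase reporter.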
# [16] = qHTS assay to identify small molecule agonists of the TGF-beta/Smad signaling pathway (AID 1346859; active = well fitted activation curve with a large enough effect in the signal ratio in the repeat runs, not every such curve was filed as active; the % refers to the signal ratio; note: series mostly up to about 77 µM)
# In short: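 Fluorescence (ex 405 nm; em 460 and 530 nm) was read 2 h after LiveBLAzer FRET substrate at RT. The preceding compound treatment of overnight-plated SBE-bla HEK293T cells lasted 5 h at 37 C.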
# [17] = molecular target: Thyrotropin-releasing hormone receptor (Homo sapiens) (UniProt P34981); test: qHTS assay to identify small molecule antagonists of the thyrotropin-releasing hormone receptor (TRHR) signaling pathway (AID 1346877; active = well fitted inhibition curve with a large enough effect in the repeat runs, not every such curve was filed as active; note: series mostly up to about 51 µM)
# Sequence of Thyrotropin-releasing hormone receptor (Homo sapiens) (P34981 whole entry, looked up): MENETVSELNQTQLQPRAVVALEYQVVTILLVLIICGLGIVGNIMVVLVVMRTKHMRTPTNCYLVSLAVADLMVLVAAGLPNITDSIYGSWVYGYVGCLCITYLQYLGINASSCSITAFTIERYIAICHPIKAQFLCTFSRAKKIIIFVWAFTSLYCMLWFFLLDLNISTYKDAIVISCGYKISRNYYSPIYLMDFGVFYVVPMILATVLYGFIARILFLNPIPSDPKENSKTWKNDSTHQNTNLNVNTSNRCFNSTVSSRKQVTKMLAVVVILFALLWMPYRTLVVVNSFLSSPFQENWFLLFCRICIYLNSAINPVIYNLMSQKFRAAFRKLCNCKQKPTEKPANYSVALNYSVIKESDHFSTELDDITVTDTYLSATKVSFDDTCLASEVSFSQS
# In short: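 Calcium signal in dye-loaded TRHR/HEK293 cells; compounds added 5 min before TRH (1 nM final); fluorescence monitored 3 min at 1 s steps.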
# [18] = molecular target: Thyrotropin-releasing hormone receptor (Homo sapiens) (UniProt P34981); test: qHTS assay to identify small molecule agonists of the thyrotropin-releasing hormone receptor (TRHR) signaling pathway (AID 1346891; calls by dose curve; note: series mostly up to about 58 µM)
# In short: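 Agonist-mode intracellular calcium readout: kinetic fluorescence over 3 min at 1 s intervals after compound addition to TRHR-HEK293 cells (18 h seeded, 2 h dye-loaded at 37 C). Fifteen concentrations, triplicates.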
# [19] = molecular target: Estrogen receptor (Homo sapiens) (UniProt P03372); test: qHTS assay to identify small molecule agonists of the estrogen receptor alpha (ER-alpha) signaling pathway in the presence of an antagonist (AID 1259383; calls by dose curve; note: top concentration of the series differs between compounds; nearly all actives have a fitted effect of over 15% in size)
# Sequence of Estrogen receptor (Homo sapiens) (P03372 whole entry, looked up): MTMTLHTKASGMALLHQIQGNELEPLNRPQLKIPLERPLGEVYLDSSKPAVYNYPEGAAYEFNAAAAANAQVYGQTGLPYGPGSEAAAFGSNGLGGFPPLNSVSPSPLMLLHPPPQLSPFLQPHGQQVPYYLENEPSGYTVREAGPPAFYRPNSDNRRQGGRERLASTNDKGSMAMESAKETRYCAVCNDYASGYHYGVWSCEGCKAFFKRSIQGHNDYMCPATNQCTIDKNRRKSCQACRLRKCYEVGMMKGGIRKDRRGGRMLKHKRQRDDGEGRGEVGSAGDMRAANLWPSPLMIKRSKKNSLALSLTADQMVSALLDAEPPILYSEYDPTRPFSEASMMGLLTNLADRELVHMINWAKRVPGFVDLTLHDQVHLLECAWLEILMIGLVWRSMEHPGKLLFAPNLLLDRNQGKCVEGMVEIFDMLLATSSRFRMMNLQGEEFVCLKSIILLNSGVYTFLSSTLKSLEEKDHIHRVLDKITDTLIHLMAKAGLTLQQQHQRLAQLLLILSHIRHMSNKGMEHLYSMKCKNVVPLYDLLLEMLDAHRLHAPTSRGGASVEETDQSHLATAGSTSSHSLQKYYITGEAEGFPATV
# In short: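 Luminescent ERE-luciferase reporter, VM7Luc4E2 cells (endogenous ER-alpha); 10.0nM ICI-182,780 final; 15-point compound titration; 22hr at 37C; ONE-Glo, 30min RT.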
smiles,measurement,setting,value
CCOP(O)OCC,Potency,[1],inactive
same,Potency,[2],inactive
same,Potency,[3],inactive
same,Potency,[4],inactive
same,Potency,[5],inactive
same,Potency,[6],inactive
same,outcome,[7],inactive
same,Potency,[8],inactive
same,Potency,[9],inactive
same,Potency,[10],inactive
same,Potency,[11],inactive
same,Potency,[12],inactive
same,Potency,[13],inactive
same,Potency,[14],inactive
same,Potency,[15],inactive
same,outcome,[16],inactive
same,Potency,[17],inactive
same,Potency,[18],inactive
NCC(CC(=O)O)c1ccc(Cl)cc1 (stereo not given),"activity change, negative = inhibition",[1],38.7% [at 0.349 µM]
same,activation,[2],-2.59% [at 0.348 µM]
same,"activity, negative = inhibition",[3],0.814% [at 0.349 µM]
same,"activity change, negative = cytotoxicity",[4],0.676% [at 0.35 µM]
same,"activity change, negative = cytotoxicity",[5],4.02% [at 0.349 µM]
same,"activity change, negative = cytotoxicity",[6],5.5% [at 0.349 µM]
same,cAMP activity change,[7],0.519% [at 0.349 µM]
same,"activity change, negative = inhibition",[8],2.95% [at 0.349 µM]
same,"activity change, negative = cytotoxicity",[9],7.95% [at 0.349 µM]
same,activation,[10],1.24% [at 0.349 µM]
same,"activity change, negative = inhibition",[11],7.47% [at 0.348 µM]
same,"activity change, negative = cytotoxicity",[12],-8.73% [at 0.348 µM]
same,"activity change, negative = cytotoxicity",[13],0.204% [at 0.349 µM]
same,"viability change, negative = cytotoxic",[14],2.11% [at 0.29 µM]
same,"activity change, negative = cytotoxicity",[15],-5.36% [at 0.29 µM]
same,activation,[16],-0.421% [at 0.29 µM]
same,"activity, negative = inhibition",[17],7.63% [at 0.194 µM]
same,activation,[18],-0.989% [at 0.218 µM]
CC1(C)[C@H](C=C(Cl)Cl)[C@@H]1C(=O)O[C@@H](C#N)c1cccc(Oc2ccccc2)c1,Potency,[1],inactive
same,Potency,[2],inactive
same,Potency,[3],inactive
same,Potency,[4],inactive
same,Potency,[5],inactive
same,Potency,[19],inactive
same,outcome,[7],inactive
same,Potency,[8],inactive
same,Potency,[9],inactive
same,Potency,[10],inactive
same,Potency,[12],inactive
same,Potency,[14],inactive
same,Potency,[15],inactive
same,outcome,[16],inactive
same,Potency,[17],inactive
same,Potency,[18],inactive
O=Cc1ccc2c(c1)OCO2,Potency,[1],inactive
same,Potency,[2],inactive
same,Potency,[3],inactive
same,Potency,[4],inactive
same,Potency,[5],inactive
same,Potency,[6],inactive
same,Potency,[8],inactive
same,Potency,[9],inactive
same,Potency,[10],inactive
same,Potency,[11],inactive
same,Potency,[12],inactive
same,Potency,[13],inactive
same,Potency,[14],inactive
same,Potency,[15],inactive
same,outcome,[16],inactive
same,Potency,[17],inactive
O=C1c2ccccc2C(=O)C1C(=O)C(c1ccccc1)c1ccccc1,Potency,[1],inactive
same,Potency,[2],inactive
same,Potency,[3],23.7 µM (active)
same,Potency,[4],inactive
same,Potency,[5],inactive
same,Potency,[6],inactive
same,outcome,[7],inactive
same,Potency,[8],inactive
same,Potency,[9],inactive
same,Potency,[10],inactive
same,Potency,[13],inactive
same,Potency,[14],inactive
same,Potency,[15],inactive
same,outcome,[16],inactive
same,Potency,[18],inactive
CCC(Br)(CC)C(=O)NC(N)=O,Potency,[1],inactive
same,Potency,[2],inactive
same,Potency,[3],inactive
same,Potency,[4],inactive
same,Potency,[5],inactive
same,outcome,[7],inactive
same,Potency,[8],inactive
same,Potency,[9],inactive
same,Potency,[10],inactive
same,Potency,[11],inactive
same,Potency,[12],inactive
same,Potency,[14],inactive
same,Potency,[15],inactive
same,outcome,[16],inactive
same,Potency,[17],inactive
same,Potency,[18],inactive
CCCCCCCCCC(=O)O[C@H]1CC[C@H]2[C@@H]3CCC4=CC(=O)CC[C@@H]4[C@H]3CC[C@]12C,Potency,[1],inactive
same,Potency,[2],inactive
same,Potency,[3],inactive
same,Potency,[4],inactive
same,Potency,[5],inactive
same,Potency,[6],inactive
same,Potency,[19],inactive
same,Potency,[9],inactive
same,Potency,[12],inactive
same,Potency,[13],inactive
same,Potency,[14],inactive
same,Potency,[15],inactive
same,outcome,[16],inactive
same,Potency,[17],inactive
same,Potency,[18],inactive
C#CCOC(C(=O)OCCN(C)C)(c1ccccc1)c1ccccc1,Potency,[1],inactive
same,Potency,[2],inactive
same,Potency,[3],inactive
same,Potency,[4],inactive
same,Potency,[5],inactive
same,Potency,[6],inactive
same,outcome,[7],inactive
same,Potency,[8],inactive
same,Potency,[9],inactive
same,Potency,[10],inactive
same,Potency,[11],inactive
same,Potency,[12],inactive
same,Potency,[13],inactive
same,Potency,[14],inactive
same,Potency,[15],inactive
same,outcome,[16],inactive
